Values without a mark were called inactive.

Luciferin 4-monooxygenase (Photinus pyralis), sequence (P08659 whole entry, looked up): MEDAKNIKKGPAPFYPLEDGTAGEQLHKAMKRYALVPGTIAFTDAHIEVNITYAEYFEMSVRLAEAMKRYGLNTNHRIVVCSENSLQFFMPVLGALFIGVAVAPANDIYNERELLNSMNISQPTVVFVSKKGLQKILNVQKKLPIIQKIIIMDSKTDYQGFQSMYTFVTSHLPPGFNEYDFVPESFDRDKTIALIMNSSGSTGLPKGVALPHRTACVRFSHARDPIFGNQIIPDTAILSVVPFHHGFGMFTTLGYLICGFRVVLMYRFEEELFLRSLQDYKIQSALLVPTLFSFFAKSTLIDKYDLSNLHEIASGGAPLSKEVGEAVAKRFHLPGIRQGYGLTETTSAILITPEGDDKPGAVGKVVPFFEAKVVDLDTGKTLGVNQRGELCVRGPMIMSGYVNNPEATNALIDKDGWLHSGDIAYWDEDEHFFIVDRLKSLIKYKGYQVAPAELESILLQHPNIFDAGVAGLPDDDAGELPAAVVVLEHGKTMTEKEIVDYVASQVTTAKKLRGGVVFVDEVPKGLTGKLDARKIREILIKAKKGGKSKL

This assay concerns the target Luciferin 4-monooxygenase (Photinus pyralis) (UniProt P08659). The assay is described as follows: firefly luciferase enzyme inhibitors, primary screen, biochemical, luminescence, purified enzyme, 2006 set (AID 1141).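 Further: cell-free assay with purified firefly luciferase at 100 ng per well in PBS; test concentration not given here.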 The conditions noted are these: SteadyGlo luminescence, 30 min, higher = more signal, called active from +8 up or from −8 down.
Consider `Cc1ccc(S[C@]2(C(=O)NCC(F)(F)F)CC(=O)N(Cc3ccccc3)[C@@H]2c2ccc(CO)cc2)cc1`, for which the z-score was 0.519. Consider `O=C1O[C@@H](c2ccccc2)[C@@H](c2ccccc2)N2[C@@H](c3ccccc3OCCO)[C@]3(C(=O)Nc4ccccc43)[C@@H](C(=O)NC[C@H](O)c3ccccc3)[C@H]12`, for which the z-score is 0.0121. In the case of `COc1ccc([Si](C)(C)[C@@H]2[C@@H](CC(=O)N3CCC[C@H]3CO)O[C@]3(C(=O)N(Cc4ccc(N5C(=O)c6cccc7cccc5c67)cc4)c4ccccc43)[C@H]2C)cc1`, the z-score is 0.508.

Consider `O=C1NC(=O)C2C1C=CC(C(O)c1ccc(Br)cc1)N2Nc1ccccn1` (stereo not given), for which the z-score was -1.52. The value for `O=C1C2C=CC(C(O)c3cc(C(F)(F)F)cc(C(F)(F)F)c3)N(Nc3ccc([N+](=O)[O-])cc3)C2C(=O)N1c1ccccc1` (stereo not given) was 0.833; that for `O=C1O[C@@H](c2ccccc2)[C@@H](c2ccccc2)N2[C@@H](c3ccccc3OCCO)[C@]3(C(=O)Nc4ccc(C#CCCO)cc43)[C@@H](C(=O)Nc3nc4ccccc4s3)[C@H]12` was -0.778. As to `COc1ccccc1CN1C(=O)c2ccccc2[C@](Cc2ccccc2I)(C(=O)NC(C)C)[C@@H]1c1ccc(CO)cc1`, the z-score is 1.35.

As for `COC(=O)C(CC#Cc1ccc2c(c1)[C@]1(C(=O)N2)[C@H](C(=O)O)[C@H]2C(=O)O[C@H](c3ccccc3)[C@H](c3ccccc3)N2[C@@H]1c1ccccc1OCCO)C(=O)OC`, the z-score is -3.09. With `CC(C)NC(=O)[C@@]1(C)c2ccccc2C(=O)N(C(C)C)[C@H]1c1ccc(CO)cc1`, the z-score was -0.682. The result for `NCCCCCCNC(=O)[C@@H]1C[C@@H]2C(=O)N3CCC[C@H]3C(=O)N2[C@@H]1c1ccc(O)cc1` reads -0.284; that for `CC(C)C(O)C1C=CC2C(=O)N(C)C(=O)C2N1Nc1ccccc1` (stereo not given), -0.968. The result for `C=CC[C@]12N=C(c3ccc(OCCCO)cc3)O[C@H]1c1ccccc1N(C)C2=O` reads -7.68; that for `CC(C)(C)OC(=O)CC[C@]1(C(=O)O)N=C(c2ccc(OCCCO)cc2)O[C@H]1c1ccccc1CN=[N+]=[N-]`, -2.06. For the compound `COc1ccc(NN2C(C(O)c3ccco3)C=CC3C(=O)N(C4CCCCC4)C(=O)C32)cc1` (stereo not given), the z-score is -0.358. The result for `CCOC(=O)[C@H]1C/C=C/C[C@H](C(=O)OCC)C(=O)O[C@H]2[C@@H](OC)O[C@H](CO)[C@@H](OC(=O)CCc3ccccc3)[C@@H]2OC1=O` reads 0.418. With `COCCOC(=O)N1C(=O)[C@@]2(c3cc(C#CCNC(N)=O)ccc31)[C@H](C(=O)N1CCCCCCC1)[C@H]1C(=O)O[C@H](c3ccccc3)[C@H](c3ccccc3)N1[C@@H]2c1ccc(O)cc1`, the z-score was -0.352. For `O=C1c2ccccc2[C@](Cc2ccccc2I)(C(=O)NCc2ccccc2)[C@H](c2ccc(CO)cc2)N1C1CCCCC1`, the z-score was -0.0828. Regarding `C=CCOC(=O)[C@H]1[C@@H]2C(=O)O[C@@H](c3ccccc3)[C@@H](c3ccccc3)N2[C@@H](c2ccc(OCCOC(=O)[C@H]3C[C@H]4C(=O)N[C@@H](Cc5ccccc5)C(=O)N4[C@H]3c3ccc(O)cc3)cc2)[C@]12C(=O)Nc1ccc(I)cc12`, the z-score is -0.649. For the compound `COCCCNC(=O)[C@@]1(Sc2ccc(C)cc2)CC(=O)N(Cc2cc(C(F)(F)F)cc(C(F)(F)F)c2)[C@@H]1c1ccc(CO)cc1`, the z-score was -0.363. As for `C=CCN1C(=O)[C@@]2(CCC(=O)OC(C)(C)C)N=C(c3ccc(OCCCO)cc3)O[C@H]2c2ccccc21`, the z-score was -4.58.

For `C=CCNC(=O)[C@@H]1[C@H]2C(=O)O[C@H](c3ccccc3)[C@H](c3ccccc3)N2[C@H](c2ccccc2OCCO)[C@@]12C(=O)N(C(=O)OCCOC)c1ccc(C#CC3=CCCCC3)cc12`, the z-score was -1.53. Turning to `COc1ccc(C(O)C2C=CC3C(=O)N(c4ccccc4)C(=O)C3N2Nc2ccc(C#N)cc2)c2ccccc12` (stereo not given), the z-score was -0.786. On to `COCCOC(=O)N1C(=O)[C@@]2(c3cc(C#CC4(O)CCCCCC4)ccc31)[C@H](c1ccccc1OCCO)N1[C@H](c3ccccc3)[C@H](c3ccccc3)OC(=O)[C@H]1[C@@H]2C(N)=O`, for which the z-score is -0.927.

On to `C[C@]1(C(=O)NC2CC2)c2ccccc2C(=O)N(Cc2ccc(OC(F)(F)F)cc2)[C@H]1c1ccc(CO)cc1`, for which the z-score was 0.371. On to `C#CCNC(=O)[C@H](Cc1ccccc1)NC(=O)[C@@H](N=[N+]=[N-])C(C)C`, for which the z-score is -0.66. The result for `CC(C)(C)OC(=O)CC[C@]1(C(=O)NCCN2CCOCC2)N=C(c2ccc(OCCCO)cc2)O[C@H]1c1ccccc1` reads -1.16; that for `[N-]=[N+]=NCc1ccccc1C[C@]1(C(=O)NCC(O)CO)N=C(c2ccc(OCCCO)cc2)O[C@H]1c1ccccc1CN=[N+]=[N-]` (stereo not given in full), -0.0074; that for `COc1cc2c(cc1OC)CN(C(=O)[C@@H]1[C@H]3C(=O)O[C@H](c4ccccc4)[C@H](c4ccccc4)N3[C@H](c3ccccc3OCCO)[C@@]13C(=O)Nc1ccc(C#CC4(O)CCCCCC4)cc13)CC2`, -0.877. For `C[C@@H](OCc1ccccc1)C1NC(=O)[C@@]23C(=O)N[C@@H](Cc4ccccc4)C2[C@H](C)[C@@]2(C)O[C@H]2C3/C=C/C/C=C\CNC(=O)CNC1=O` (stereo not given in full), the z-score was 0.196. As for `COCCCNC(=O)[C@]1(CCC(=O)OC(C)(C)C)N=C(c2ccc(OCCCO)cc2)O[C@@H]1c1ccccc1`, the z-score is -0.127. `CN(C)C(=O)[C@@]1(Cc2ccccc2N=[N+]=[N-])COC(c2ccc(OCCCO)cc2)=N1`: the z-score was -3.71. Turning to `CCCc1cccc(=O)o1`, the z-score was 2.08. The value for `CC(C)C[C@@H]1NC(=O)[C@H]2C[C@@H](C(=O)NCCCCCC[N+](C)(C)C)[C@@H](c3cccc(OCCO)c3)N2C1=O` was 0.579; that for `[N-]=[N+]=Nc1ccccc1C[C@]1(C(=O)NCc2ccccc2)N=C(c2ccc(OCCCO)cc2)O[C@H]1c1ccccc1` was -1.34; that for `C[C@@H]1ON(c2ccc(C(=O)OC(C)(C)C)cc2)[C@H](c2ccc(Br)cc2)[C@H]1C(=O)N1C(=O)OC[C@H]1Cc1ccccc1` was -0.874.

Values taken from PubChem BioAssay.
